FXN GAA850 act = increases GAA850 frataxin promoter reporter activity. HEK293 lucGAA850 FXN promoter luciferase reporter, 24 h; percent of 10 µM SAHA response. activation, % at 6 µM. 360,000 compounds, 0.56% hits;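 active means activation above the average of all compounds screened plus 3 SD, cutoff fixed separately per campaign, cut at about 7.5% in these data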
MITF act = MITF TRPM1 promoter activation in melanoma cells; SK-MEL-5 TRPM1-promoter luciferase, 24 h; % of positive control, neutral wells = 0; activation, % at 12.5 µM; 300,000 compounds, 0.75% hits;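 active means mean activation of at least 80% with every replicate also reaching 80%; inconclusive means mean reaches 80% but some replicate falls short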
AHR activator = activates the human aryl hydrocarbon receptor | P35869 | AHR-responsive luciferase reporter cells, luminescence | activation, % at 5 µM | 320,000 compounds, 2.5% hits | AID 2796; in the data active means activation above about 47%
Target sequence (P35869 whole entry, looked up): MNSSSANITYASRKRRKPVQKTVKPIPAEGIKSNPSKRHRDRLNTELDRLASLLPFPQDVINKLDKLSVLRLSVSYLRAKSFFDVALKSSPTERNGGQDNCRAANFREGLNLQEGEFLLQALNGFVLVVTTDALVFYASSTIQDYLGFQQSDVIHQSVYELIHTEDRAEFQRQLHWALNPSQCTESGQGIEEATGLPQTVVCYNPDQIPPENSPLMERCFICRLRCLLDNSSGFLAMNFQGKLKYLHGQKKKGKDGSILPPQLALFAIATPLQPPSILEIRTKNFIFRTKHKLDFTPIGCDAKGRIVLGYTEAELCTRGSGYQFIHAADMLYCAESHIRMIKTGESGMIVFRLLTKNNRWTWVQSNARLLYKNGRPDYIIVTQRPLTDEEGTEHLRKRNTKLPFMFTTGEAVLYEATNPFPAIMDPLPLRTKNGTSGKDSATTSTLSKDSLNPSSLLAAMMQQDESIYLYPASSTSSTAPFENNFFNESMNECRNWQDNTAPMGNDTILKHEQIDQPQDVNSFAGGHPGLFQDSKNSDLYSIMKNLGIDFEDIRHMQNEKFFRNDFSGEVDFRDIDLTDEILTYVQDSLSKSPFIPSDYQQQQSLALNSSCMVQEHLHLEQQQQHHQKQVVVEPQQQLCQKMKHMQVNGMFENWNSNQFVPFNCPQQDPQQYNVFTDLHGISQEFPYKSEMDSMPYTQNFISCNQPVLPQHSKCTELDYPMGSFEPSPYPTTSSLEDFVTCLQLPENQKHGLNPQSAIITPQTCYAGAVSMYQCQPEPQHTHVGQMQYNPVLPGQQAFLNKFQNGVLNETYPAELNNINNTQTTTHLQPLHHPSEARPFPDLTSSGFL
esBAF inh = inhibitors of esBAF chromatin remodeling in mouse ES cells. Bmi1-luciferase knock-in reporter, 24 h; 100% = twice the neutral-well signal. reporter increase, % at 12.5 µM. 350,000 compounds, 2% hits; in the data active means activation above about 40%; inconclusive means no clear call, values can overlap the other calls;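 further: a rise in the Bmi1 reporter signal indicates esBAF inhibition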
Wnt bcat act = Wnt/beta-catenin pathway activation | Wnt/beta-catenin reporter cell assay, activator, plate reader | activation, % at 9.35 µM | 300,000 compounds, 1.2% hits; in the data active means activation above about 30%, passing the limit was not always enough; inconclusive means no clear call, values can overlap the other calls
Of the large screens only hits and unclear results are named; the others gave an inactive call. This is a sample that favours compounds with a hit; in the whole collection about 4.2% have one here.

O=C(CSCc1nc2ccccc2[nH]1)Nc1ccc(Oc2ccccc2)cc1	none (no result: esBAF inh)
O=C(C[C@@H]1CC[C@@H]2[C@H](COC[C@H](O)CN2S(=O)(=O)c2ccccc2F)O1)NCc1ccccc1Cl	none (no result: FXN GAA850 act, MITF act, AHR activator, Wnt bcat act)
CC(=O)N(C(C)=O)c1ncnc2c1c(-c1ccc(Cl)cc1)nn2C(C)(C)C	none (no result: esBAF inh)
Cc1ccc(S(=O)(=O)N(C)C[C@@H]2OCCCC[C@@H](C)Oc3ccc(NS(=O)(=O)c4ccc(F)cc4)cc3C(=O)N([C@@H](C)CO)C[C@H]2C)cc1	none (no result: FXN GAA850 act, MITF act, AHR activator, Wnt bcat act)
Cc1ccc(F)c(CNC(=O)C2(C)CCCN2C(=O)C(C)C)c1F (stereo not given)	Wnt bcat act 36.2 (no result: MITF act, AHR activator)
CC(=O)N(/N=C1/C(=O)Nc2ccccc21)c1ccccc1	esBAF inh 45
CO[C@@H]1CC[C@@H]2CCOc3ccc(C#N)cc3C(=O)N(C)CCCC(=O)N(C)C[C@@H]1O2	none (no result: FXN GAA850 act, MITF act, AHR activator, Wnt bcat act)
CCCOC(=O)C1=C(C)N(C)C(=O)NC1c1cc2c(cc1[N+](=O)[O-])OCO2 (stereo not given)	AHR activator 60
O=C(CSC1=NCCS1)Nc1cccc2ccccc12	none
C[C@@H]1CCCCO[C@H](CN(C)C(=O)CCCN(C)C)[C@@H](C)CN([C@@H](C)CO)C(=O)c2cc(NC(=O)NC3CCCCC3)ccc2O1	none (no result: FXN GAA850 act, MITF act, AHR activator, Wnt bcat act)
COc1ccc(/C(N)=N/OC(=O)c2ccc(Br)o2)cc1	AHR activator 69, esBAF inh 58
CC(=O)Nc1cc(-c2ccc(N3CCN(C)CC3)cc2)cn2c(-c3ccccc3)cnc12	Wnt bcat act 38 (no result: MITF act, AHR activator)
COc1ccccc1-c1nnc(NC(=O)OCC(C)C)s1	AHR activator 64
C[C@@H]1CN([C@H](C)CO)C(=O)c2cc(-c3ccccc3F)cnc2O[C@@H]1CN(C)Cc1cccc(F)c1	none (no result: FXN GAA850 act, MITF act, AHR activator, Wnt bcat act)
CCCc1noc(-c2ccc(-c3ccccc3)cc2)n1	Wnt bcat act 39 (no result: MITF act)
CSc1ccc(C2c3[nH]c4ccccc4c3CCN2C(=O)c2cc(C)n(C)n2)cc1 (stereo not given)	AHR activator 49 (no result: FXN GAA850 act, MITF act, esBAF inh, Wnt bcat act)
O=C(COc1ccc2ccccc2c1Br)Nc1ccncc1	none (no result: esBAF inh)
CCCCNC(=O)C1(C)CCCCN1C(=O)c1cccs1 (stereo not given)	Wnt bcat act 39 (no result: MITF act, AHR activator)
O=c1c2ccccc2c2ccccc2c(=O)n1-c1ccccc1	none (no result: esBAF inh)
CC(C)NC(=O)N(C)C[C@@H]1Oc2ccc(NC(=O)C3CC3)cc2CC(=O)N([C@@H](C)CO)C[C@H]1C	none (no result: FXN GAA850 act, MITF act, AHR activator, Wnt bcat act)
Cc1ccc(-c2[nH]ncc2C(=O)c2cccc(F)c2)c(O)c1	none
O=C(C[C@H]1C[C@@H]2c3cc(NC(=O)C4CCC4)ccc3O[C@@H]2[C@@H](CO)O1)NCC1CC1	none (no result: FXN GAA850 act, MITF act, AHR activator, Wnt bcat act)
CC[C@@]1(C(=O)OC)N[C@H](CN(C)C(=O)c2ccccc2)[C@@H]2C(=O)N(Cc3ccccc3)C(=O)[C@@H]21	none
Cc1cc(OCc2cc(C(=O)NC(C)c3cnn(C)c3)no2)cc(C)c1Cl (stereo not given)	esBAF inh 72 (no result: MITF act, AHR activator, Wnt bcat act)
COc1cccc(S(=O)(=O)Nc2ccc3c(c2)OCCO3)c1	none (no result: AHR activator)
CSc1ccccc1C(=O)Nc1ccc2c(c1)CCC2	esBAF inh inconclusive, Wnt bcat act 30.4
C[C@@H]1CN([C@@H](C)CO)C(=O)CCCn2nncc2CO[C@@H]1CN(C)Cc1ccncc1	none (no result: FXN GAA850 act, MITF act, AHR activator, Wnt bcat act)
N#CCc1ccc(OC(=O)Nc2ccccc2)cc1	none
Oc1ccccc1/C=N/Nc1cccc2cccnc12	esBAF inh 50, Wnt bcat act 67 (no result: MITF act)
Cc1nc(-c2ccccc2)nc2[nH]c(-c3ccccc3)cc(=O)c12	AHR activator 69 (no result: esBAF inh)
COc1ccc2cc(CCNC(=O)c3cccs3)c(=O)[nH]c2c1	MITF act 90, esBAF inh 72, Wnt bcat act 51
CCCNC(=O)Nc1ccc2c(c1)C(=O)N(C)[C@H]1CC[C@H](CC(=O)NCC3CCCCC3)O[C@H]1CO2	none (no result: FXN GAA850 act, MITF act, AHR activator, Wnt bcat act)
COC(=O)c1ccc(NC(=O)c2cc3sccc3n2C)cc1	esBAF inh 55
Cc1nn(-c2ccccn2)c2c1-c1nc(N3CCOCC3)ncc1CC2	none (no result: esBAF inh, Wnt bcat act)
Cn1ncc([N+](=O)[O-])c1C(=O)Nc1ccc(C2CCCCC2)cc1	none (no result: esBAF inh)
C[C@H]1CN([C@@H](C)CO)C(=O)c2cc(C#CC(C)(C)O)cnc2O[C@H]1CN(C)C(=O)c1ccccc1F	none (no result: FXN GAA850 act, MITF act, AHR activator, Wnt bcat act)
O=C(/C=C/c1c(F)cccc1Cl)Nc1cccnc1	AHR activator 50 (no result: MITF act)
Cc1ccc(OCc2cccc(S(=O)(=O)N(C)C)c2)c([N+](=O)[O-])n1	none
Brc1ccc(/C=N/Nc2nc3ccccc3o2)cc1	MITF act 99, esBAF inh inconclusive, Wnt bcat act 47
Cc1ccc(NC(=O)c2cccnc2)cc1C	esBAF inh 49 (no result: MITF act)
O=C1CC(c2ccccc2)Oc2ccc(Cl)cc21 (stereo not given)	none (no result: AHR activator, esBAF inh)
C[C@H]1CN([C@@H](C)CO)C(=O)c2c(c3ccccc3n2C)-c2ccccc2CO[C@H]1CN(C)S(=O)(=O)c1ccc(F)cc1	none (no result: FXN GAA850 act, MITF act, AHR activator, Wnt bcat act)
CSc1ccccc1C(=O)N1CCc2ccc(NC(=O)c3ccccn3)cc2C1	esBAF inh 46 (no result: MITF act, AHR activator)
O=C(Nc1ccc2c(c1)ncn2C1CCCCC1)c1ccco1	esBAF inh inconclusive, Wnt bcat act 45 (no result: MITF act)
CC(/C=N/n1cnnc1)=C\c1ccccc1	none (no result: MITF act)
CCCOc1cccc(C(=O)Nc2cccc(NC(=O)c3ccco3)c2)c1	AHR activator 47.7 (no result: Wnt bcat act)
O=C(C[C@H]1CC[C@H](NS(=O)(=O)c2ccc(F)cc2)[C@H](CO)O1)NCc1ccc(Cl)c(Cl)c1	none (no result: FXN GAA850 act, MITF act, AHR activator, Wnt bcat act)
CO[C@@H]1CN(C)C(=O)c2cc(NS(=O)(=O)c3cn(C)cn3)ccc2OC[C@H](C)N(Cc2cccc(F)c2)C[C@@H]1C	none (no result: FXN GAA850 act, MITF act, AHR activator, Wnt bcat act)
C[C@H](CO)N1C[C@H](C)[C@H](CN(C)Cc2ccc3c(c2)OCO3)Oc2cc(-c3cccc(C(=O)N(C)C)c3)ccc2S1(=O)=O	none (no result: FXN GAA850 act, MITF act, AHR activator, Wnt bcat act)
O=C(COc1ccc2ccccc2c1Br)Nc1cccnc1	MITF act 114.2
Cc1nc2ccc(NC(=O)c3sccc3C)cc2s1	esBAF inh 46
COc1cccc(C2(O)CC(C(F)(F)F)=NN2C(=O)c2ccccn2)c1 (stereo not given)	Wnt bcat act 45 (no result: esBAF inh)
CSc1nsc(SCC(=O)N2CCCCC2)n1	esBAF inh 51.3
O=C(Nc1ccc(Cl)cc1)C1CCCN(c2cnccn2)C1 (stereo not given)	none
Cc1c(C=NNC(=O)c2ccc(Br)cc2)c2ccccn2c1C(=O)c1ccncc1	none
N/C(=N\OC(=O)c1ccc([N+](=O)[O-])cc1)c1cccnc1	none (no result: esBAF inh)
COCC(=O)Nc1ccc2c(c1)C(=O)N(C)C[C@@H](OC)[C@@H](C)CN(C(=O)c1ccccc1F)[C@H](C)CO2	none (no result: FXN GAA850 act, MITF act, AHR activator, Wnt bcat act)
CCNC(=O)C[C@@H]1CC[C@H]2[C@H](COc3ccc(NC(=O)Nc4cccc(OC)c4)cc3C(=O)N2C)O1	none (no result: FXN GAA850 act, MITF act, AHR activator, Wnt bcat act)
O=C(NC1=NCCS1)c1ccc(OCC2CCCO2)cc1 (stereo not given)	Wnt bcat act 40
Cc1nn(-c2nc3ccccc3s2)c(N)c1Sc1ccc(F)cc1	esBAF inh 88.6 (no result: Wnt bcat act)
N#C/C(=C/c1ccc(-c2ccccc2)o1)c1nc(-c2cccs2)cs1	AHR activator 54 (no result: esBAF inh, Wnt bcat act)
COCCC(=O)N1CCc2ccc(NC(=O)c3ccc(C(F)(F)F)cc3)cc2C1	AHR activator 72.4

High-throughput results from PubChem BioAssay.
